Source: PubChem (National Center for Advancing Translational Sciences (NCATS))
ALOX12 inh = Primary qHTS assay for inhibitors of human arachidonate 12S-lipoxygenase (ALOX12): Round 2; Polyunsaturated fatty acid lipoxygenase ALOX12 (Homo sapiens), P18054; purified 12hLO, xylenol orange hydroperoxide absorbance; Potency, µM (series often up to 108 µM), for the others: at the top dose activity change, negative = inhibition, actives largely listed as inhibitors; 580,000 tested, 1.1% active
Target sequence (P18054 whole entry, looked up): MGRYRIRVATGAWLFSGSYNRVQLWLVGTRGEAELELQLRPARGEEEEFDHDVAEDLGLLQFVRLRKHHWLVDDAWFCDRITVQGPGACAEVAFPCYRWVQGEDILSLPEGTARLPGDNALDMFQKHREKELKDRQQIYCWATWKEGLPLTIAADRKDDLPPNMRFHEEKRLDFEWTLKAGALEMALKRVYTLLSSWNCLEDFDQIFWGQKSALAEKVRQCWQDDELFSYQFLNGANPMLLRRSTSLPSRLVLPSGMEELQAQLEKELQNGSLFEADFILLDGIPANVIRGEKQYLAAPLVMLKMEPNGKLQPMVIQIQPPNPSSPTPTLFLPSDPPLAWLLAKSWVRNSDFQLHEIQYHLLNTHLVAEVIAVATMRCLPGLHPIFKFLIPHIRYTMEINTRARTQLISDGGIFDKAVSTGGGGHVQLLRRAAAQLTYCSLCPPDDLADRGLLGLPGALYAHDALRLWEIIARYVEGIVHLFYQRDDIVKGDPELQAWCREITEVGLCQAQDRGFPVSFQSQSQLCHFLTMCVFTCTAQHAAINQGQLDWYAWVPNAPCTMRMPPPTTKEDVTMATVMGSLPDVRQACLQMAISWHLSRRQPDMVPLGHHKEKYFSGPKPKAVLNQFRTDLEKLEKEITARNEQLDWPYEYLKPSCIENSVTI
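Purified human 12hLO (150 nM final) in 25 mM Hepes, 0.01% Triton X-100, pH 7.0 was preincubated 15 min at room temperature with compound. Then 40 uM arachidonic acid was added, 30 min. Hydroperoxide was read by Fe-XO absorbance ratio 573/405 nm.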
PLK1 PBD inh = qHTS for Inhibitors of PLK1-PDB (polo-like kinase 1 - polo-box domain): Primary Screen | 360,000 tested, 2.8% active | Potency, µM, without a hit: max response, negative = inhibition, actives largely listed as inhibitors | AID 720504, 2013 | Plk1 PBD binding of FITC phosphopeptide, fluorescence polarization; further: series mostly up to about 57 µM; nearly all actives have a fitted effect of over 65% in size
Sfp PPTase inh = qHTS Assay for Inhibitors of Bacillus subtilis Sfp phosphopantetheinyl transferase (PPTase). 4'-phosphopantetheinyl transferase ffp (Bacillus subtilis), Q9F4F7. Biochemical Sfp PPTase activity, qHTS. Potency, µM, for the others: largest response in the series, negative = inhibition, actives largely listed as inhibitors. 310,000 tested, 3.5% active;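 further: the enzyme is Sfp with the accession as filed and its product quenches rhodamine fluorescence; 0% = enzyme reaction without inhibitor and -100% = no enzyme wells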
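Fluorescence-quenching assay: 15 nM Sfp-PPTase preincubated 15 min at room temperature with compound, then 5 uM rhodamine-CoA and 12.5 uM BHQ-2-labelled YbbR peptide added. Fluorescence (ex 525/em 598 nm) read at start and after 30 min; difference gives rate.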
VDR inh = Inhibitors of the vitamin D receptor (VDR): qHTS; 400,000 tested, 0.93% active; VDR-SRC2-3 peptide fluorescence polarization, 2 h; Vitamin D3 receptor (Homo sapiens), P11473; Potency, µM, inactives show max response, negative = inhibition, hits mostly inhibitors
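Reagent solutions, kept cold and dark, are dispensed first; compounds are then pinned in at 23 nl, plates briefly spun, and incubated 2 h at ambient temperature. Inhibition of VDR–SRC2-3 peptide binding is read by fluorescence polarization.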
* hit, by the source's call; ? = inconclusive; / = not tested or not shown; [ ] = dose if it differs, or a comment. Hits are enriched below; roughly 4.2% of the tested compounds scored in any of these assays. The call rests on the fitted dose curve; in most records, active means well fitted curve in the direction sought with a large enough effect; inconclusive means small, poorly fitted or top-dose-only effect, or another doubt; inactive means no such curve, though single readings can be large; an effect the other way counts as inactive or inconclusive. Unless noted, on the % scale 0 is the no-effect control and ±100 the full control effect; potency means the concentration at half of the fitted maximal effect.

SMILES	ALOX12 inh	PLK1 PBD inh	Sfp PPTase inh	VDR inh
COc1ccc(S(=O)(=O)N2CC=C(C(=O)NC3CCCC3)CC2)cc1	-15.2%	29.9µM*	8.1%	-24.2%
Cc1ccc2nc(-c3ccccc3)cc(C(=O)NNC(=O)c3csc(N4CCOCC4)n3)c2c1	11.9%	-1.6%	/	-16.6%
CC1Sc2ccc(C(=O)Nc3nc(-c4ccc(F)cc4)cs3)cc2NC1=O (configuration not stated)	11.2%	/	/	/
Clc1ccccc1-c1nn2c(-c3ccccn3)nnc2s1	0.0%	0.1%	4.8%	6.4%
O=S(=O)(c1ccc2ccccc2c1)N1CCN(S(=O)(=O)N2CCCCC2)CC1	3.9%	-5.3%	1.7%	10.8%
COC(=O)c1cc2ccccc2n1S(=O)(=O)c1ccccc1	-10.2%	1.5%	3.4%	-28.7%
CCOC(=O)Nc1ccccc1	-2.4%	/	/	/
CCCCC1(Br)C(=O)N(c2ccccc2)N(c2ccccc2)C1=O	-42.0%	?	/	70.8µM*
COc1cccc(-c2nc(-c3nc4ccccc4s3)cs2)c1OC	5.01µM*	/	/	/
CC(C)CCn1nnnc1C(c1ccccc1)N1CCN(C)CC1 (configuration not stated)	5.9%	-0.7%	5.0%	-6.4%
O=[N+]([O-])c1ccc(-c2ccc(/C=N/Nc3nc(NCc4ccccc4)nc(N4CCOCC4)n3)o2)cc1	-1.3%	-1.9%	13.5%	-4.3%
COc1cccc(-c2nn(-c3ccc(C)cc3)cc2C(=O)N2CCc3cc(OC)c(OC)cc3C2)c1	?	-8.4%	/	-23.1%
CC(=O)c1sc(Nc2cc(C)cc(C)c2)nc1C	2.8%	/	/	/
Cc1cccc2cc(C#N)c(NCc3ccccc3)nc12	36.3%	-3.9%	?	-5.5%
O=C(O)c1cc(-c2ccc(-c3c(-c4ccc5c(c4)OCO5)noc3-c3ccsc3)cc2)nc2ccccc12	?	16.8µM*	-7.4%	?
CC1(COc2ccccc2)COc2ccc(C(=O)NCc3ccncc3)cc2N1 (configuration not stated)	28.2µM*	/	/	/
Oc1c(Br)cc(Cl)cc1Cc1cc(Cl)cc(Br)c1O	28.2µM*	/	/	/
O=C(CNS(=O)(=O)Cc1ccccc1)NNc1ccccc1	39.8µM*	-3.5%	/	/
CN(C)c1cc(Cl)c2nonc2c1N	39.8µM*	-18.4%	89.1µM*	?
COC(=O)CC(N)c1ccc(Br)cc1 (configuration not stated)	-1.0%	-10.1%	18.1%	-3.3%
CC(=O)c1ccc(NC(=O)C(C)Sc2cc(Cl)ccc2Cl)cc1 (configuration not stated)	-78.6%	/	/	/
O=C(c1ccccc1Cl)N1CCCC(c2nn(-c3ccc(F)cc3)c(=O)[nH]2)C1 (configuration not stated)	-5.3%	/	/	/
Cc1ccc(NC(=O)CSc2nnc3scc(-c4ccc(Cl)cc4)n23)cc1	-21.1%	/	/	6.0%
Cc1ccc(-c2cc(C(=O)OC(C)C(=O)NC3CCCC3)c3ccccc3n2)o1 (configuration not stated)	6.31µM*	/	/	/
COc1cccc(/C=C2/C(=O)NN(c3ccc(F)cc3)C2=O)c1	?	5.32µM*	?	44.7µM*
SMILES	ALOX12 inh	PLK1 PBD inh	Sfp PPTase inh	VDR inh
CC(C)(C)C(=O)Nc1ccc(NC(=O)C(C)(C)C)cc1	9.1%	-25.1%	24.0%	-9.3%
CC1(C)CC(=O)C2=C(C1)N(Cc1cccnc1)C(=O)C2(NC(=O)c1cccnc1)C(F)(F)F (configuration not stated)	-20.3%	-5.8%	31.8%	-0.5%
CC(SCc1cc(=O)n2c([nH]c3ccccc32)c1C#N)C(=O)O (configuration not stated)	-23.9%	13.4µM*	-4.1%	79.4µM*
O=C(NCc1ccc(Cl)cc1)C1CCC(CNc2c(N3CCCC3)c(=O)c2=O)CC1 (configuration not stated)	-13.5%	1.7%	13.2%	-1.7%
N#CC1=C(N)SC(N)=C(C#N)C1c1cccc(Oc2ccccc2)c1	14.1µM*	-28.0%	28.2µM*	?
COc1ccccc1C1=Nn2c(nnc2-c2ccccc2OC)SC1	/	/	3.0%	/
COc1ccc(OC)c(C2CC(=O)c3c([nH]c(C(=O)OC(C)C)c3C)C2)c1 (configuration not stated)	173.1%	1.8%	-23.0%	-7.2%
O=C(Cn1sc2ccccc2c1=O)Nc1ccccc1	0.891µM*	1.19µM*	/	/
COc1ccc(CN=C2NN=C(c3ccccc3)CS2)cc1	?	?	44.7µM*	-29.5%
COc1ccccc1C1C(C#N)=C(N)Oc2cc(C)n(Cc3ccccn3)c(=O)c21 (configuration not stated)	-11.9%	-6.5%	50.1µM*	16.5%
COc1ccc2[nH]c(=O)c(CNc3cccc(C)c3)cc2c1	29.9%	-2.9%	10µM*	-1.9%
COc1ccc(C(=O)Nc2nc3ccccc3s2)c(OC)c1	38.3%	3.36µM*	3.4%	?
COc1ccc2c(c1)CSC(c1ccccc1)C2=O (configuration not stated)	35.5µM*	?	/	/
CCCCC(CC)Cn1c(Oc2ccccc2)nc2c1c(=O)n(C)c(=O)n2C (configuration not stated)	-12.3%	/	/	-7.0%
CN(c1nc(-c2ccc(Br)cc2)cs1)C1CCS(=O)(=O)C1 (configuration not stated)	-11.7%	1.0%	-20.4%	5.9%
COc1ccccc1CNc1ccnc(-c2ccc(N(C)C)cc2)n1	25.1µM*	/	?	-12.9%
CN(NC(N)=O)c1ncc(C(F)(F)F)cc1Cl	-13.1%	-5.2%	8.2%	3.4%
NC(=O)C1CCN(c2cc(-c3noc([C@@H]4CCCN4Cc4ccncc4)n3)ccn2)CC1	5.8%[176 µM]	/	/	/
CNc1c(NC(=O)Nc2ccc(F)cc2)c(=O)oc2ccccc12	10µM*	/	/	/
CSc1oc(-c2ccco2)nc1S(=O)(=O)c1ccc(F)cc1	?	-11.0%	79.4µM*	-0.6%
CCOCC(=O)N[C@@H]1CN(c2ncccn2)C[C@H]1CO	10.8%	/	/	/
c1ccc(-n2c(SCc3ccncc3)nnc2-c2ccco2)cc1	0.0%	-9.2%	28.2µM*	0.4%
Cc1cc(N2C(=O)CC(N3CCN(c4ccc(C(=O)c5cccs5)cc4)CC3)C2=O)no1 (configuration not stated)	31.6µM*	-9.4%	7.5%	17.0%
CCOC(=O)C(=CNc1ccc(Cl)cn1)C(=O)OCC	123.8%	-7.2%	7.6%	-11.7%
CC(C)COc1ccc(CNC(=S)Nc2ccccc2)cc1Cl	31.6µM*	-5.9%	21.3%	-7.1%
